# Experimental data published in PubChem BioAssay AID504546 (Broad Institute, 2011).
# Inconclusive results are not listed. The source made the active and inactive calls.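 Rule for the calls: active = every repeat run fits a falling-signal curve with half-maximal potency within ten times top tested dose; inconclusive = runs disagree, or flat moderate drop, or poor fit; inactive = every run inactive, including signal moving upward.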
# Assay: inhibition of ADP-Glo detection reagents, dose response, artefact control for CDK5 inhibitor project, biochemical, luminescence, cherry-picked samples, set 2 (AID 504546)
# Settings: ADP-Glo detection reagent counter screen, 5 uM ADP; series mostly up to 30 µM
row,Structure (SMILES),outcome
1,Clc1cncc(Cl)c1N/N=C/c1ccncc1,inactive
2,CC(C)[C@H](CO)Nc1nc(NCc2ccc(S(N)(=O)=O)cc2)c2ncn(C(C)C)c2n1,inactive
3,Cc1cccc(/N=C/c2c(O)ccc3oc4c(c23)CCCC4)n1,inactive
4,Cc1ccc(-n2nc(C)c3c2C(Br)C(C)(C)CC3=O)nc1 (stereo unspecified),inactive
5,Nc1nc(Nc2cccc(Cl)c2)nc(NCCO)c1[N+](=O)[O-],inactive
6,Cc1[nH][nH]c(=O)c1C(c1ccccc1[N+](=O)[O-])C(C#N)C#N (stereo unspecified),inactive
7,Nc1ccc2c(c1)C(=NO)c1ccccc1-2,inactive
8,COc1ccc(Nc2nccc(-c3ccc(C#N)cc3)n2)cc1,inactive
9,O=C(O)c1ccc(/C=N/Nc2ncc(C(F)(F)F)cc2Cl)cc1,inactive
10,Cc1nn(-c2ccc(Cl)cn2)c2c1C(=O)CC(C)(C)C2Br (stereo unspecified),inactive
11,COc1ccc2nc3c(cc2c1)c(NC(=O)CC(C)C)nn3CC(C)C,inactive
12,COc1ccc(C(=O)c2sc(NC(C)C)nc2N)cc1OC,inactive
13,COc1ccccc1C(=O)N1CCN(c2ccccn2)CC1,inactive
14,NC1=NC(=O)/C(=C/c2ccc(-c3ccc(S(N)(=O)=O)cc3)o2)S1,inactive
15,Nc1ccc(-c2cnc(N)c(C(=O)c3cccnc3)n2)cn1,inactive
16,COc1cc(OC)cc(C(=O)NNC(=O)c2ccccn2)c1,inactive
17,Oc1cc2c(cc1O)C1c3ccc(O)c(O)c3OCC1(O)C2 (stereo unspecified),inactive
18,CC(C)[C@H](CO)N(Cc1cccc(F)c1)c1nc(Nc2cccc(Cl)c2)c2ncn(C(C)C)c2n1,inactive

row,Structure (SMILES),outcome
1,FC(F)(F)c1ccc(N/N=C/c2cccnc2)nc1,inactive
2,COc1cccc(C(=O)N2CCN(c3ccccn3)CC2)c1,inactive
3,C=CC(=O)Nc1ccc(Nc2ccnc(Nc3ccc(N4CCN(C)CC4)cc3)n2)cc1,inactive
4,Oc1ccc(/C=N/Nc2cccc(Cl)n2)c(O)c1,inactive
5,Cc1nn(-c2nc3ccccc3[nH]2)c(=O)c2ccccc12,inactive
6,COc1ccc(C(=O)c2sc(Nc3ccccc3F)nc2N)cc1,inactive
7,ON=C1c2ccccc2-c2ccc(O)cc21,inactive
8,NC(=O)c1cc([N+](=O)[O-])c(Cl)cc1NCc1cccnc1,inactive
9,COc1ccc(Nc2nc(N)c(C(=O)c3ccc(F)cc3)s2)cc1,inactive
10,CC(C)n1cnc2c(Nc3cccc(F)c3)nc(NCCO)nc21,inactive
11,O=C(Cc1ccc(O)cc1)NCCNC(=S)NCc1ccccc1,inactive
12,Nc1nc(Nc2cccc(F)c2)nc(NCCO)c1[N+](=O)[O-],inactive
13,CC(C)C[C@H](CO)Nc1nc(Nc2cccc(Cl)c2)c2ncn(C(C)C)c2n1,inactive
14,C=CCNC(=O)c1n[nH]c2c1CC(C(C)(C)CC)CC2 (stereo unspecified),inactive
15,CC(C)=CCNc1ncnc2c1c(C#N)cn2C1OC(CO)C(O)C1O (stereo unspecified),inactive
16,Cc1ccc(C(=O)O/N=C(\N)c2ccccn2)cc1C,inactive
17,O=c1c(O)c(-c2ccc(O)c(O)c2)oc2cc(O)ccc12,inactive
18,CC(C)(C)C(=O)c1sc(Nc2ccccc2)nc1N,inactive
